# Test results: PMC4336329 (PLoS ONE, 2015)
# The whole screen tested about 310,000 compounds, of which about 14,000 (4.5%) showed an effect of 50% or more. The effect is printed as a negative number. Only a selection was taken, and strong results are over-represented in it overall.
# Molecular target: human ether-à-go-go-related gene (hERG) potassium channel (human, UniProt Q12809)
# Test: primary screen, population patch clamp on CHO cells stably expressing hERG; higher = less effect of the substance
# 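Note: peak tail current of the secondary pulse compared with the same well before compound.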
# Sequence of human ether-à-go-go-related gene (hERG) potassium channel (Q12809 whole entry, looked up): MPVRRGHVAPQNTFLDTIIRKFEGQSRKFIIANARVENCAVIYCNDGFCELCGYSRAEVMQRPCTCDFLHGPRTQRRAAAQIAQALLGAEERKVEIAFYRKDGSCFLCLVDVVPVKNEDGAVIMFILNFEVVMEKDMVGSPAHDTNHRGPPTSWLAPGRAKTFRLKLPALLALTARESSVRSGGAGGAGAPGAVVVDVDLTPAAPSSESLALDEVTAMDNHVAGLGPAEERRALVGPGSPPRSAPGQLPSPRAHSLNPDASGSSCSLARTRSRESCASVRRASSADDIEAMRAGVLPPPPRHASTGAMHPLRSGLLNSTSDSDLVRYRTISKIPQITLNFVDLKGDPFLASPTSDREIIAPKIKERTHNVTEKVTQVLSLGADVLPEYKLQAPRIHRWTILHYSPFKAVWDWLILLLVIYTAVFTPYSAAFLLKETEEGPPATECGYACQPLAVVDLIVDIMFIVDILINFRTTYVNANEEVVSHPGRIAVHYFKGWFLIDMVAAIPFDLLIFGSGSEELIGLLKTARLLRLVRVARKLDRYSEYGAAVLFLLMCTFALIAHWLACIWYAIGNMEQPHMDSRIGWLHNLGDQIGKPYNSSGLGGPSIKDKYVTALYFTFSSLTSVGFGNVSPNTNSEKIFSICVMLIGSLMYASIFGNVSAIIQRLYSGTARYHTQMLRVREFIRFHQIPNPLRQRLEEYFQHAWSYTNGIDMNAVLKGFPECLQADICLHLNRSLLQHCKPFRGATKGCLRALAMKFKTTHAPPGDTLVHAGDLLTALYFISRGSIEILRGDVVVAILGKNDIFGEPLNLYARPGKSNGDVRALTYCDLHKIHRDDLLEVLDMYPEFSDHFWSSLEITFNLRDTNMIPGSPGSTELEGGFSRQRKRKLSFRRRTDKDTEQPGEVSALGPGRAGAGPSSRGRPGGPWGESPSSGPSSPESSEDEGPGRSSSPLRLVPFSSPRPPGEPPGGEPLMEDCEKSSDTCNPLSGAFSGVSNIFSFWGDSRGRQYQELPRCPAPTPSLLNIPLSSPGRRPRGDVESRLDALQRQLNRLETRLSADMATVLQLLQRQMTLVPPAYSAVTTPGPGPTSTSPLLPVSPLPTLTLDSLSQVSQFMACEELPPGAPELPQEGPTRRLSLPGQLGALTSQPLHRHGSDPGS
row,Compound,"hERG current change (%, negative = inhibition) at 10uM"
1,COc1ccc(Nc2cc(C(=O)NCc3ccccn3)c3ccccc3n2)c(OC)c1,8.79%
2,COc1ccc(-c2[nH]ncc2Oc2ccccc2OC)c(O)c1,-11.3%
3,Clc1ccc2c(c1)c1cc(Cl)ccc1n2CN1CCOCC1,-1.99%
4,CCNC(=S)N1CCN(Cc2ccccc2)CC1.O=C(O)C(=O)O,-59.9%
5,CS(=O)(=O)N1CCCC(C(=O)NCc2ccc(F)cc2Cl)C1 (centres unmarked),2.22%
6,N/C(=N\OC(=O)Cc1ccc([N+](=O)[O-])cc1)c1ccc([N+](=O)[O-])cc1,-24.4%
7,COc1cccc(CN2C(=O)C(C)N(C(=O)c3ccccc3)c3ccccc32)c1 (centres unmarked),-5.44%
8,CC(C(=O)NC1CCCC1)N(C(=O)CS(=O)CC(=O)Nc1ccc(F)cc1)c1ccc2c(c1)OCCO2 (centres unmarked),-3.58%
9,CCCn1cc(CN2CCCC(C(=O)c3ccc4c(c3)OCO4)C2)c(C)n1 (centres unmarked),-55.4%
10,CCOC(=O)c1c(CN2CCN(C)CC2)n(C)c2cc(Br)c(OC)cc12,-50.4%
11,CCOc1ccc(CN2CCN(Cc3cccc4nonc34)CC2CCO)cc1 (centres unmarked),-77.1%
12,Cc1cc(C(=O)NCC(c2ccco2)N2CCCC2)c2ccccc2n1 (centres unmarked),6.54%
13,COc1ccc(CNC(=O)CN(Cc2ccco2)C(=O)CNS(=O)(=O)c2ccc(C)cc2)cc1,-73%
14,COCCCNc1nc2c(-c3cccc(C(F)(F)F)c3)nnn2c2ccccc12,-1.31%
15,O=C(CCCOc1ccccc1)Nc1ccc(Cl)cn1,-3.18%
16,Cc1ccc(COCCN2CCN(S(=O)(=O)c3ccccc3)CCC2=O)cc1,-0.87%
17,Cc1[nH]c2ccccc2c1C(=O)C(=O)NCC1CCCO1 (centres unmarked),6.3%
18,CCOC(=O)C1(CCCc2ccccc2)CCN(C(=O)CCc2cnn(C)c2)CC1,-74.2%
19,O=C(c1cc2sccc2n1Cc1ccccc1)N1CCc2ccccc21,-2.82%
20,CCNC(=O)COc1ccc(-c2ccccc2)cc1,-19.4%

row,Compound,"hERG current change (%, negative = inhibition) at 10uM"
1,O=C1CC(c2ccccc2)n2nc(NC(=O)C3CCCO3)nc2N1 (centres unmarked),-10%
2,COc1ccc2nc(C)cc(N3CC(C)OC(C)C3)c2c1 (centres unmarked),-49.6%
3,CCOC(=O)N/N=C(\C)c1ccc(Oc2ncccn2)cc1,17.1%
4,CCOc1ccc(/C=N/NC(=O)c2c(C)n(C)c3ccc(OC)cc23)cc1,-5.78%
5,CC(C)C(NC(=O)CSCc1ccc([N+](=O)[O-])cc1)C(C)C,-40.2%
6,CCOC(=O)c1c(NC(=O)CSc2nnc(-c3ccccc3C)n2C)sc(C(C)=O)c1C,-63%
7,O=C(c1ccc(Cn2c(=O)[nH]c3ccccc3c2=O)cc1)N1CCN(c2ccc(F)cc2)CC1,-15.5%
8,CCN(CC1CCCO1)C(=O)c1cc(COc2ccc(OC)cc2Cl)on1 (centres unmarked),-5.59%
9,O=C(c1ccc(F)cc1)N1CCN(c2cc(N3CCCCC3)c(F)cc2[N+](=O)[O-])CC1,-24.6%
10,COc1ccc(-c2cc(C(F)(F)F)nc(-n3cc(Cl)cn3)n2)cc1,-18.5%
11,Cc1ccc(CCNC(=O)C2CCC(=O)N(Cc3cccc(F)c3)C2)cc1 (centres unmarked),-4.64%
12,COc1ccc(CNC(=O)C2CCN(C(=O)c3cccc(Cl)c3)CC2)cc1,-44.9%
13,CCOC(=O)c1ccc(CC2SC(N)=NC2=O)cc1 (centres unmarked),2.63%
14,CCOC(=O)[C@@H](CCc1ccccc1)N[C@H](C)C(=O)N1[C@H](C(=O)O)C[C@@H]2CCC[C@@H]21,15.9%
15,Oc1ccc(C(c2nnnn2CCc2ccccc2)N2CCN(c3nc4ccccc4s3)CC2)cc1 (centres unmarked),9.25%
16,CCOc1c(Cl)cc(/C=C/C(=O)N(CC)CC(=O)NCc2cccs2)cc1OC,-55.4%
17,C1CCN(Cc2nnnn2C2CCCC2)CC1,11.4%
18,COc1ccc(Cl)cc1C(=O)NCC(c1ccco1)N1CCCC1 (centres unmarked),-44.5%
19,CCCCn1c(SCC(=O)c2ccccc2)nc2ccsc2c1=O,1.38%
20,CCOC(=O)Cc1cc(C)[nH]c1C(=O)OCC,-5.81%

row,Compound,"hERG current change (%, negative = inhibition) at 10uM"
1,COc1ccc(CCn2c(N3CCOCC3)nc3c2c(=O)[nH]c(=O)n3C)cc1,-15.5%
2,CN(Cc1ccccc1)Cc1nc2c(c(=O)n(C)c(=O)n2C)n1Cc1ccccc1Cl,-5.6%
3,CC(CNC(=O)c1cc(COc2c(F)cccc2F)on1)Oc1cccnc1 (centres unmarked),-18.6%
4,OC(COCc1cccs1)CN1CCN(c2ccccc2Cl)CC1 (centres unmarked),-71%
5,OC(COc1ccc(CNCc2cccnc2)cc1)CN1CCc2ccccc2C1 (centres unmarked),-13.5%
6,O=S(=O)(c1ccccc1)c1nc(-c2ccc(F)cc2)oc1NCC1CCCO1 (centres unmarked),-34.6%
7,Cn1nc(C(=O)Nc2nc3ccccc3[nH]2)c2ccccc2c1=O,-47.1%
8,CCOc1cc(C)c(S(=O)(=O)N2CCCC2)cc1C,-14.6%
9,COc1ccc(C(=O)Nc2ccc(Cl)cc2C(=O)NCCN2CCOCC2)cc1,-12.3%
10,CC(=O)Nc1nc(C(F)(F)F)cs1,7.96%
11,O=C(CC1NCCNC1=O)Nc1ccc(Oc2ccccc2)cc1 (centres unmarked),25.6%
12,COC(=O)[C@@]1(Cc2ccc(F)cc2)[C@H]2c3cc(C(=O)N(C)C)n(Cc4ccc(OC)c(OC)c4)c3C[C@H]2CN1C(=O)c1ccccc1,-42.6%
13,C=CCNc1nc(-c2c(C)nc3ncccn23)cs1,-0.737%
14,COc1ccc(-n2cc(CNCC3CCOCC3)c(-c3cccc(F)c3)n2)cc1,-78.5%
15,O=C(NNc1ccccc1[N+](=O)[O-])Nc1cccc(Cl)c1,19.3%
16,O=C(C1CCCN(S(=O)(=O)c2cccc3nonc23)C1)N1CCC(Cc2ccccc2)CC1 (centres unmarked),-30.9%
17,COCC(C)OC(=O)c1c(N)n(CC(C)C)c2nc3ccccc3nc12 (centres unmarked),-67.8%
18,CN1C(=O)S/C(=C/c2cccnc2)C1=O,-0.904%
19,N#CCCn1cc(C(=O)Nc2ccccc2Cl)c(-c2ccc(F)cc2)n1,14%
